Source: PubChem BioAssay (National Center for Advancing Translational Sciences (NCATS))
Hits are enriched below; roughly 7.6% of the tested compounds scored in any of these assays.
p53 reactivator = re-activators of mutant p53; H1299 p53-A138V BP100-luciferase reporter, luminescence, 24 h; Potency, µM (highest dose often 92.2 µM), for the others: at the highest dose activity change, positive = activation, hits mostly activators; 320,000 compounds, 0.063% hits; further: potency means the concentration at half of the fitted maximal effect; % of control where 0% means no effect; nearly all actives have a fitted effect of over 45% in size
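H1299 (p53-null), stable ts p53-A138V + BP100-Luc; 1000 cells/well, Opti-MEM/10% FBS; cpd 4 pt, 1:5; 24 h, 37 deg C, 5% CO2; detection reagent 10 min RT; luminescence.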
Gal4-VP16 FLuc = inhibits Gal4-VP16 luciferase reporter, ROR gamma counter-screen. Drosophila S2 Gal4-VP16 UAS-luciferase, luminescence, 20 h. Potency, µM (doses to about 53.6 µM), for inactives: at the top dose activity, negative = inhibition, most hits filed as inhibitors. AID 2546. 310,000 compounds, 3.5% hits;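 further: Gal4-VP16 expression switched on by copper sulfate through the metallothionein promoter; potency means the concentration at half of the fitted maximal effect; on the % scale 0 is the no-effect control and ±100 the full control effect; nearly all actives have a fitted effect of over 50% in size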
Giardia killer = Giardia lamblia killing. activity change, % at 7.66 µM, hits read low. Giardia lamblia trophozoite viability. AID 540267. 340,000 compounds, 0.15% hits; in the data active means activity change below about -80%; inconclusive means between about -30% and that limit;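 further: parasites exposed to compound for two days anaerobically before the ATP read; on the % scale 0 is the no-effect control and ±100 the full control effect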
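Trophozoite viability was measured as ATP-dependent luminescence, read 15-30 min after reagent addition. Before that, parasites at 100 cells/well were exposed to compounds for 48 h, anaerobically, at 37 deg C.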
BRCA1 expr up = activators of BRCA1 expression. MCF7-BRCA1-FFLuc reporter, luminescence, 48 h; response scale: scaled: vehicle 0%, 10 µM genistein 100%. Potency, µM (titrated, usually from 46.1 µM), inactives show at the highest dose activation, most hits filed as activators. 380,000 compounds, 1.1% hits. AID 624202; further: potency means the concentration at half of the fitted maximal effect; nearly all actives have a fitted effect of over 80% in size
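Reporter cells (MCF7, BRCA1 promoter-firefly luciferase) received library compounds across a concentration series for 48 h. End-point luminescence was measured and concentration-effect curves derived after normalization.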
RORgamma inh = blocks mouse ROR gamma transcriptional activity | AID 2551 | 310,000 compounds, 5.4% hits | Potency, µM (series often up to 53.6 µM), without a hit: top-dose activity change, negative = inhibition, actives largely listed as inhibitors | P51450 | Drosophila S2 Gal4-RORgamma UAS-luciferase reporter, 20 h; further: potency means the concentration at half of the fitted maximal effect; on the % scale 0 is the no-effect control and ±100 the full control effect; nearly all actives have a fitted effect of over 60% in size
Target sequence (P51450 whole entry, looked up, the tested form may be a part): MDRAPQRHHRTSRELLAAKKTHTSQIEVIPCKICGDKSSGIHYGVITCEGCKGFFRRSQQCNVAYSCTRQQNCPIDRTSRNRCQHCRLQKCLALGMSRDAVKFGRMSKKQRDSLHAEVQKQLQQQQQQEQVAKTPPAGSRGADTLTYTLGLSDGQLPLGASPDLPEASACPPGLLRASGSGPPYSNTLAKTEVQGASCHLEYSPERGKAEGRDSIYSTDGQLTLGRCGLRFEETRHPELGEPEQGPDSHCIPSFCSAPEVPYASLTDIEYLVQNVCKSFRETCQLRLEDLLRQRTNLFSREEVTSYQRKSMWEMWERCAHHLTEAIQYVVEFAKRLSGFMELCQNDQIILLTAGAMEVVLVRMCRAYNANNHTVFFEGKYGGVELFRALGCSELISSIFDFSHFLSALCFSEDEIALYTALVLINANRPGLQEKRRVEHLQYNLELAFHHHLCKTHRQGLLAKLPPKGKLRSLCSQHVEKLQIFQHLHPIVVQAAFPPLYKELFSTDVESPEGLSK
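Luciferase reporter read in Schneider cells carrying Gal4-RORγ (mouse) and UAS-Photinus luciferase; cells given compound 1 h before 700 uM copper sulfate induction, then incubated 20 h at ambient temperature.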
ELG1 repair inh = inhibitors of ELG1-dependent DNA repair in HEK293T cells. HEK293T ELG1-luciferase reporter, luminescence, 16 h; DNA damage induced by 5-fluorouridine. Potency, µM (series often up to 46.1 µM), without a hit: top-dose activity change, negative = inhibition, usual class: inhibitors. 330,000 compounds, 2.3% hits; further: potency means the concentration at half of the fitted maximal effect; on the % scale 0 is the no-effect control and ±100 the full control effect; nearly all actives have a fitted effect of over 55% in size
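HEK293T cells expressing luciferase-tagged ELG1 (2,000/well) received 5-Fluorouridine plus compound or DMSO for 16 hr at 37 °C. Luciferase was read by ONE-Glo luminescence after 30 min at room temperature.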
Starred values were filed as active, the others as inactive; ? = inconclusive; nt = no result given; ! = not confirmed by another sample; [ ] = another dose, or the depositor's remark. Unless noted, the call rests on the fitted dose curve; in most records, active means well fitted curve in the direction sought with a large enough effect; inconclusive means small, poorly fitted or top-dose-only effect, or another doubt; inactive means no such curve, though single readings can be large; an effect the other way counts as inactive or inconclusive.

SMILES	p53 reactivator	Gal4-VP16 FLuc	Giardia killer	BRCA1 expr up	RORgamma inh	ELG1 repair inh
CC(C)(C)c1ccccc1OCC(O)CN1CCN(c2ccccn2)CC1 (stereo not given)	nt	-13.2%	-15.5	-15.4%	1.0%	-10.2%
C=CCn1c(SCc2n[nH]c(=S)n2-c2ccccc2)nnc1-c1ccccc1	0.7%	3.1%	-10.8	-2.2%	-23.0%	0.2%
Cc1nn(-c2ccccc2)c(Cl)c1/C=N/NC(=O)c1ccco1	9.0%	-1.6%	-4.1	6.31µM*	22.0%	?
CCc1nc(N(CC)CC)c2oc3ccccc3c2n1	-4.6%	?	-3.9	-37.1%	14.1µM*	?
Cc1cc(C(=O)N/N=C/c2cc(Br)ccc2OC(=O)c2ccccc2)n[nH]1	?	2.7%[0.365 µM]	18.8	-76.0%	?	-14.4%
CCOc1ccc(C(=O)Nc2cccc(C(=O)O)c2)cc1Cl	-12.2%	?	?	-64.3%	6.31µM*	?
COC(=O)c1cnn(-c2ccc(F)cc2F)c1/C=N/NC(=S)NC(C)(C)C	-6.5%	?	-16.6	-36.4%	1.26µM*	?
Cc1cc(C(=O)NCC(=O)Nc2ccc(F)c(F)c2)c(C)o1	-9.9%	nt	-3.4	-14.7%	nt	4.8%
CCOc1ccc2nc(N3CCC(C(=O)N4CCN(c5ccccn5)CC4)CC3)sc2c1	-2.4%	-10.1%	?	-14.0%	?	11.6µM*
O=C(C1CCC1)N1CCc2cc(S(=O)(=O)N3CCN(c4ccccn4)CC3)ccc21	-9.6%	12.7%	2.6	-33.5%	32.3%	18.4µM*
CCc1ccc(N2CC(C)Cn3c2nc2c3c(=O)n(CCN3CCOCC3)c(=O)n2C)cc1 (stereo not given)	-1.9%	-4.4%	30.0	9.9%	2.9%	-4.6%
Cc1ccc(COn2nnc3ccc(S(=O)(=O)N4CCOCC4)cc32)cc1	-10.5%	nt	-9.2	-5.1%	nt	0.9%
O=C(Nc1nc2ccccc2s1)c1cc(-c2ccccc2)nn1-c1ccccc1	?	?	6.8	24.8%	10µM*	?
CCOc1ccc(NC(=S)/C(=C(\[O-])c2ccc(C)c([N+](=O)[O-])c2)[n+]2ccccc2)cc1	7.2%	2.1%	-5.5	-1.5%	-17.4%	10.5%
CSc1cccc(NC(=S)Nc2ccc(F)cc2)c1	5.2%	?	0.3	32.6%	?	17.8%
CC1CCc2sc(C(=O)NN)cc2C1 (stereo not given)	13.9%	-8.7%	-14.1	-8.8%	25.7%	?
Cc1c(C(=O)C(C)C)n(C)c2ccccc12	4.2%	-1.7%	-14.9	-10.4%	-0.4%	4.4%
COc1ccc(-c2nc(CS(=O)CC(=O)NC3CCCC(C)C3C)c(C)o2)cc1OC (stereo not given)	6.5%	23.1%	19.8	-2.2%	39.2%	5.5%
COc1ccc(C(=O)C2CCCN(C(=O)c3cccc(Cl)c3F)C2)cc1OC (stereo not given)	-9.6%	4.0%	3.2	-35.6%	-12.2%	?
O=[N+]([O-])c1cc([N+](=O)[O-])c2cc3ccccc3nc2c1	18.8%	2.82µM*	-21.0	-39.6%	3.16µM*	-5.0%
O=C(N[C@@H]1CCC(=O)N(CC[C@H](Sc2ccc(Br)cc2)c2ccccc2)CC1)OCc1ccccc1	?	nt	40.2	-42.7%	nt	?
Nc1ncnc(NCc2ccc(F)cc2)c1[N+](=O)[O-]	2.3%	-17.2%	11.0	13.7%	?	8.2µM*
Cc1cc(C(=O)c2ccc(C(C)(C)C)cc2)c(NC(=O)CCl)s1	-19.6%	?	-10.2	-102.5%	11.2µM*	-10.6%
CCCNC(=O)C(Cc1ccccc1)NC(=O)c1ccccc1 (stereo not given)	-0.9%	nt	44.1	-6.0%	nt	23.1%
CCN(CC)S(=O)(=O)c1ccc(N2CCOCC2)c(NC(=O)COc2ccccc2C#N)c1	-3.0%	5.6%	6.6	-7.8%	12.7%	9.2µM*
SMILES	p53 reactivator	Gal4-VP16 FLuc	Giardia killer	BRCA1 expr up	RORgamma inh	ELG1 repair inh
COc1ccc(/C=N/n2cnc3c([nH]c4ccc(F)cc43)c2=O)cc1CN1CCCC1	-0.8%	11.2µM*	-4.9	-13.5%	-79.5%	-1.2%
CCCC1=NN(C(=O)Cc2ccc([N+](=O)[O-])cc2)C(O)(C(F)(F)F)C1 (stereo not given)	-0.3%	?	-0.3	0.0%	20µM*	-8.6%
Clc1ccc(-n2ncc3c(N4CCCCCC4)ncnc32)cc1	-6.8%	14.1µM*	?	-25.0%	?	?
CCCCOc1cccc(C(=O)NC(=S)Nc2cccnc2)c1	2.2%	?	5.3	-5.3%	11.2µM*	-0.1%
COc1ccccc1OCCNC(=O)c1ccc2c(c1)CCC2	?	-1.4%	-5.4	11.2µM*	14.2%	?
Cc1ccc(C2CCN(C(=O)Nc3ccccc3)C2)cc1 (stereo not given)	?	-3.7%	-27.1	5.01µM*	34.4%	?
Cc1nn(-c2ccccc2)c(C)c1/C=N/NC(=O)c1cc(-c2ccc(Br)s2)[nH]n1	-8.6%	-0.5%[0.365 µM]	6.9	-71.1%	?	8.2µM*
CCCn1nc(C(=O)Nc2ccc3nc(N4CCOCC4)sc3c2)ccc1=O	8.2%	nt	39.5	-67.6%	nt	16.4µM*
O=C(N/N=C/c1ccncc1)c1cccs1	-6.4%	?	-24.6	12.6µM*	-2.0%	?
CCOc1ccc(NC(=O)CN(C)C(=O)C2=COCCO2)cc1OCC	-0.8%	nt	3.3	-1.4%	nt	3.6%
Cc1ccc(NC(=S)N2CCCC2)cc1C	26.8%	-18.2%	20.9	62.1%	?	?
COC(=O)c1ccc2c(=O)[nH]c(CN3c4ccccc4CC3C)nc2c1 (stereo not given)	-20.2%	9.7%	3.5	-10.1%	4.5%	?
S=c1[nH]c2ccccc2s1	nt	10µM*	nt	nt	7.94µM*	nt
Nc1c(C(=O)NCc2ccco2)nnn1-c1ccccc1	4.5%	?	6.2	12.6µM*	11.6%	?
Nc1c(-c2ccc3c(c2)OCCO3)oc2ccccc2c1=O	?	6.5%	-19.2	2.51µM*	5.3%	?
COc1ccccc1/C=C/C=N/n1c(-c2ccccc2)n[nH]c1=S	3.8%	?	3.1	0.0%	0.398µM*	?
CCOC(=O)c1nn(-c2ccc(Cl)cc2)c2nnc(Cc3ccc(C)cc3)c(=O)n12	-2.5%	22.4µM*	-3.5	-35.0%	-12.0%	-3.3%
O=C(CNC(=O)c1ccccc1F)NCCCN1CCCC1=O	8.8%	nt	5.0	7.8%	nt	18.7%
O=C(Nc1ccc(Cl)cc1)c1ccc(-c2ccccn2)s1	14.3%	-13.2%	2.6	?	-0.8%	?
COc1ccc(-n2ncc3c(NCc4cccnc4)ncnc32)cc1	?	-5.7%	9.0	88.6%	-12.4%	?
COc1ccc(NC(=O)n2ncc3c(C)cccc32)cc1	?	2.51µM*	-24.8	-27.1%	?	?
COc1cccc(C(=O)NC(=O)Nc2cc(C)on2)c1	6.4%	-10.1%	5.3	7.94µM*	34.2%	?
